Some compounds were tested as several samples or in several runs, with calls that do not always agree. Active and inactive are the calls of the source. Rule for the calls: active = hit-call score of the fitted dose curve at least 0.9, where 1 is the maximum; inactive = score below 0.9.
Columns and labels:
[1] = ATG_EGR_CIS: Attagene CIS-FACTORIAL HepG2 Assay for human Early Growth Response 1 (EGR1) (AID 2282938); conditions: HepG2 Attagene CIS-FACTORIAL EGR reporter mRNA; actives raise or lower the signal
Procedure, shortened: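 HepG2, transient MRTU transfection (cis promoters), 24 h compound. RNA → RT (oligo-dT) → PCR → 6-FAM labelling → HpaI cut → CE fluorescence. Bidirectional fit, DMSO baseline.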

[2] = ATG_M_19_CIS: Attagene CIS-FACTORIAL HepG2 Assay for M19 Transcription Factor (Internal Marker) (AID 2282939); conditions: HepG2 Attagene CIS-FACTORIAL M19 internal marker reporter; actives raise or lower the signal
Procedure, shortened: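 Chemical-treated HepG2 (24 h) with MRTU constructs; reporter transcripts detected by fluorescent RT-PCR fragment analysis on capillary electrophoresis. Internal background marker, DMSO as baseline.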

[3] = ATG_ERE_CIS: Attagene CIS-FACTORIAL HepG2 Assay for Estrogen Response Element (ERE) (AID 2282940); conditions: HepG2 ERE cis-reporter, Attagene RNA transcript; actives raise or lower the signal
Procedure, shortened: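 Human liver cells (HepG2) bearing transiently transfected, promoter-regulated reporter units were exposed 24 h. Reporter mRNA induction was detected by capillary electrophoresis of labelled RT-PCR products and fitted bidirectionally to DMSO.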

[4] = ATG_Ets_CIS: Attagene CIS-FACTORIAL HepG2 Assay for human Erythroblast Transformation Specific (ETS) (AID 2282941); conditions: HepG2 ETS cis-reporter transcription, actives raise or lower the signal
Procedure, shortened: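 Human HepG2 hepatoma cells were transiently transfected with promoter-driven reporter constructs and treated for 24 hours. Reporter transcripts were quantified by RT-PCR with fluorescent primer extension; bidirectional curve fitting used DMSO as reference.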

[5] = molecular target: Hepatocyte nuclear factor 3-beta (Homo sapiens) (UniProt Q9Y261); test: ATG_FoxA2_CIS: Attagene CIS-FACTORIAL HepG2 Assay for human Forkhead box A2 (FOXA2) (AID 2282942); conditions: HepG2 cis-reporter transcription factor activity, 24 h; actives raise or lower the signal
Hepatocyte nuclear factor 3-beta (Homo sapiens), sequence (Q9Y261 whole entry, looked up): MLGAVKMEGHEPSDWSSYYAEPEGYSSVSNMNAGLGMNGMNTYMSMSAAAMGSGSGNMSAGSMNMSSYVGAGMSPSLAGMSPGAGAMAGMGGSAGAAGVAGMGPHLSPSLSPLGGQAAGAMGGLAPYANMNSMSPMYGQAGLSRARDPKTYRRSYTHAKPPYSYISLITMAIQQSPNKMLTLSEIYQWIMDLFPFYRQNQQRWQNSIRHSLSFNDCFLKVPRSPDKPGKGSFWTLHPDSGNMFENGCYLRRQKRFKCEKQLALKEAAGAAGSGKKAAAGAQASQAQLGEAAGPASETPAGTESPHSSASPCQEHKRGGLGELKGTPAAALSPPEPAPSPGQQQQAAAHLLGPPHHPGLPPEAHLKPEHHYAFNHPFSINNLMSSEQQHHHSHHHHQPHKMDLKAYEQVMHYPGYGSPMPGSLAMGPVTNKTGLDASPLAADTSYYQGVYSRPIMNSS
Procedure, shortened: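 Cells: HepG2, transient multiplex reporter transfection. Exposure 24 h. Detection: reporter-specific RT-PCR, fluorescent labelling, restriction digest, capillary electrophoresis. Analysis: bidirectional curve fit, DMSO as negative control.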

[6] = ATG_FoxO_CIS: Attagene CIS-FACTORIAL HepG2 Assay for human Forkhead box O (FoxO) (AID 2282943); conditions: HepG2 Attagene cis-reporter, FoxO element, mRNA; actives raise or lower the signal
Procedure, shortened: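 HepG2 cells transiently transfected with cis-element-driven reporter units report endogenous FoxO activity. After 24 h chemical exposure, reporter mRNA quantified by RT-PCR, fluorescent labeling, HpaI digestion and capillary electrophoresis; bidirectional fit versus DMSO.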

[7] = ATG_GATA_CIS: Attagene CIS-FACTORIAL HepG2 Assay for human GATA Binding Protein (AID 2282944); conditions: HepG2 GATA cis-element reporter, Attagene multiplex mRNA; actives raise or lower the signal
Procedure, shortened: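 Transfected cis-reporter HepG2 cells were treated with chemicals for 24 hours. Total RNA was then converted to cDNA, amplified with reporter-specific primers and analysed by fluorescent capillary electrophoresis, using DMSO-treated wells as baseline.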

[8] = ATG_GLI_CIS: Attagene CIS-FACTORIAL HepG2 Assay for human Zinc Finger Protein GLI1 (AID 2282945); conditions: HepG2, Attagene cis-factorial reporter mRNA, GLI element; actives raise or lower the signal
Procedure, shortened: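 Transiently transfected HepG2 cells report endogenous transcription factor activity via cis-element-driven reporter units. After 24 h compound exposure, reporter mRNA was measured by RT-PCR with capillary electrophoresis; bidirectional fitting against DMSO baseline.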

[9] = ATG_GRE_CIS: Attagene CIS-FACTORIAL HepG2 Assay for human Glucocorticoid Response Elements (GRE) (AID 2282947); conditions: HepG2 GRE cis-reporter, Attagene multiplex mRNA; actives raise or lower the signal
Procedure, shortened: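 Endogenous transcription factor activity is read through cis-element reporter constructs transiently transfected into HepG2 cells. After 24 h treatment, labelled RT-PCR products are resolved by capillary electrophoresis; DMSO sets baseline for bidirectional curve fitting.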

[10] = molecular target: Bile acid receptor (Homo sapiens) (UniProt Q96RI1); test: ATG_IR1_CIS: Attagene CIS-FACTORIAL HepG2 Assay for human Nuclear Receptor Subfamily 1 Group H Member 4 (NR1H4), IR1 submotif (AID 2282946); conditions: IR1 reporter transcription, actives raise or lower the signal
Bile acid receptor (Homo sapiens), sequence (Q96RI1 whole entry, looked up): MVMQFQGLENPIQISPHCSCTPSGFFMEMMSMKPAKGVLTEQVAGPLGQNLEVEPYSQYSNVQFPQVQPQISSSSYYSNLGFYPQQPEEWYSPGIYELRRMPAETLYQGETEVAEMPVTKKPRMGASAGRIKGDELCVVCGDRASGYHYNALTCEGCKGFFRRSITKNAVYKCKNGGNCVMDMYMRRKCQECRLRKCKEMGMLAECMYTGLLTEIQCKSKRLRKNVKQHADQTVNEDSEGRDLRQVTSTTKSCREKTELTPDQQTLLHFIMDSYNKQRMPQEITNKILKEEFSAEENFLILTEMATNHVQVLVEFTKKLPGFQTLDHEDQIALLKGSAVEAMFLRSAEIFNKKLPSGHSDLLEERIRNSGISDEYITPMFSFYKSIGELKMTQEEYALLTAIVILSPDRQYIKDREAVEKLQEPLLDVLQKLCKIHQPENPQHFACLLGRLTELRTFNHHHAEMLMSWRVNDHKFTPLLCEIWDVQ
Procedure, shortened: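 HepG2 cells transiently transfected with multiple cis-promoter-driven reporter units to measure endogenous transcription factor activity; 24 h exposure. Reporter mRNA read by RT-PCR, FAM labelling, HpaI digestion and capillary electrophoresis. Bidirectional fit versus DMSO.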

Measured: AC50

O=C1C(Cl)=C(Cl)C(=O)c2ccccc21
active: [3] 5.75 µM
not listed: [10]
inactive: all other assays above

CN(C)P(=O)(N(C)C)N(C)C
not listed: [8] | [9] | [10]
inactive: all other assays above

CCN1CCC2(CC1)COc1cc3c(cc12)N(C(=O)c1ccc(-c2ccc(-c4nnc(C)o4)cc2C)cc1)CC3
not listed: [8] | [9] | [10]
inactive: all other assays above

Cl/C=C/Cl
not listed: [10]
inactive: all other assays above

COP(=O)(OC)O/C(=C\Cl)c1cc(Cl)c(Cl)cc1Cl
inactive: [2] | [4] | [5] | [6] | [7]
active: [1] 37 µM | [3] 4.11 µM

COc1cc(-c2ccc(N)c(OC)c2)ccc1N
active: [1] 27.9 µM | [4] 100 µM
inactive: [1] | [2] | [4] | [5] | [6] | [7] | [8]

CC(C)C1CCC(Cc2ccc(Cl)cc2)C1(O)Cn1cncn1 (stereo unspecified)
inactive: all assays above

c1cc[c]([Hg][c]2ccccc2)cc1
active: [1] 26.4 µM
inactive: all other assays above

CC(C)c1cccc(C(C)C)c1O
not listed: [9] | [10]
inactive: all other assays above

C[C@@H](Oc1ccc(Cl)cc1Cl)C(=O)O
inactive: all assays above

COC[C@H](C)N(C(=O)CCl)c1c(C)csc1C
inactive: all assays above

Cc1ccccc1C(=O)Nc1cccc(OC(C)C)c1
not listed: [10]
inactive: all other assays above

COc1ccccc1OC
not listed: [10]
inactive: all other assays above

C1CCC(NC2CCCCC2)CC1
active: [3] 28.8 µM
not listed: [8] | [10]
inactive: all other assays above

CNC
not listed: [5] | [8] | [10]
inactive: all other assays above

O=S(=O)(c1ccc(Cl)cc1)c1ccc(Cl)cc1
not listed: [5] | [10]
inactive: all other assays above

CCc1ccccc1C
not listed: [8]
inactive: all other assays above

ClC(Cl)=C(Cl)C(Cl)=C(Cl)Cl
active: [1] 131 µM | [6] 180 µM | [9] 165 µM
not listed: [8] | [10]
inactive: all other assays above

COP(=S)(OC)Oc1cc(Cl)c(Cl)cc1Cl
active: [3] 75.6 µM
not listed: [10]
inactive: all other assays above

O=[N+]([O-])c1ccc2c3c(cccc13)CC2
not listed: [5]
inactive: all other assays above

N#CCCO
not listed: [10]
inactive: all other assays above

CCOC(=O)Nc1cccc(OC(=O)Nc2ccccc2)c1
not listed: [10]
inactive: all other assays above

Oc1ccc(-c2ccccc2)cc1
active: [1] 68.5 µM | [3] 2.15 µM
not listed: [8]
inactive: all other assays above

C(=NC1CCCCC1)=NC1CCCCC1
active: [1] 3.17 µM
not listed: [5] | [8] | [9]
inactive: all other assays above

CC(Br)C(=O)O (stereo unspecified)
not listed: [10]
inactive: all other assays above

BrCCBr
not listed: [5] | [10]
inactive: all other assays above

CCOP(=S)(OCC)Oc1nc(Cl)c(Cl)cc1Cl
active: [3] 27.5 µM
not listed: [8] | [10]
inactive: all other assays above

Reference: PubChem BioAssay (EPA / NIEHS)
